According to PubChem BioAssay (NCATS):
Inconclusive results are not listed. Where a call stands in place of a potency, no number is given. Calls of active or inactive are those of the source. Calls come from the whole dose curve; as a rule, active = well fitted curve in the direction sought with a large enough effect; inconclusive = small, poorly fitted or top-dose-only effect, or another doubt; inactive = no such curve, though single readings can be large; an effect the other way counts as inactive or inconclusive.

What was measured:
[1] = target: Aldehyde dehydrogenase, mitochondrial (Homo sapiens) (UniProt P05091); test: qHTS for Inhibitors of the Aldehyde Dehydrogenase Family (ALDH2) Primary screen (AID 2061308); note: nearly all actives have a fitted effect of over 55% in size
[2] = target: Retinaldehyde dehydrogenase 3 (Homo sapiens) (UniProt P47895); test: qHTS for Inhibitors of the Aldehyde Dehydrogenase Family (ALDH1A3) Primary screen (AID 2061315)

| Structure (SMILES) | Potency [1] | Potency [2] |
| --- | --- | --- |
| Cc1ccc(OCCn2c(CCNC(=O)C3CCCC3)nc3ccccc32)cc1 | inactive | inactive |
| COc1ccc(C(=O)Nc2ccc(-c3nc4ccccc4[nH]3)cc2)cc1Br | inactive | inactive |
| COc1cccc(C2c3c(ncn(-c4ccc(-c5ccccc5)cc4)c3=N)Oc3ccc4ccccc4c32)c1 (centres undefined) | inactive | inactive |
| O=C(O)Cc1cc(F)c(S(=O)(=O)N2CCN(S(=O)(=O)c3ccc4c(c3)OCCO4)CC2)cc1F | inactive | inactive |
| O=[S+]([O-])(Nc1ccccc1)c1ccc(NCc2cccc(C(F)(F)F)c2Cl)cc1 | inactive | inactive |
| CCCCNc1nc(C)nc2c1nc(-c1ccccc1)n2CCCN(CC)CC | inactive | inactive |
| Cc1cc(C)nc(NC(=S)N2CC3CN(c4ccc(Cl)cc4C(F)(F)F)CC3C2)c1 (centres undefined) | inactive | inactive |
| Brc1sc2c(c1-c1nc3ccccc3s1)CCNC2 | inactive | inactive |
| CC1(C)CCc2cc(S(=O)(=O)N3CCN(S(=O)(=O)c4c(F)cccc4F)CC3)ccc2O1 | inactive | inactive |
| Cc1cc(Nc2c(Nc3nnc(-c4ccncc4)s3)c(=O)c2=O)ccc1Cl | inactive | inactive |
| Cc1noc(C)c1-c1ccc2ncnc(NCc3cc(F)cc(F)c3)c2c1 | inactive | inactive |
| N#Cc1cccc(Nc2ncc(-c3cccc4ccccc34)o2)c1 | inactive | inactive |
| Cc1cc(C)n2ncc(C(=O)NC(C)C)c2n1 | inactive | inactive |
| O=C(NC1CCCc2c1cnn2-c1ccc(F)cc1F)c1cccc(=O)[nH]1 (centres undefined) | inactive | inactive |
| Oc1ccc(CCc2c(F)cccc2F)c2cccnc12 | inactive | inactive |
| Cc1ccc(OCCn2c(CCNC(=O)c3ccc(C)cc3)nc3ccccc32)cc1 | inactive | inactive |
| COc1cc(N2CCN(C(=S)Nc3cc(C)cc(C)n3)CC2)cc(C(F)(F)F)c1 | inactive | inactive |
| Cc1cc2c(s1)c1cnn(Cc3ccc(S(C)(=O)=O)cc3)c(=O)c1n2C | inactive | inactive |
| CC1CCC2C(C)(C)C(O)CCC2(C)C12Cc1c(O)cc3c(c1O2)C(N)=NC3 (centres undefined) | inactive | inactive |
| Cn1cccc1CN=C1NC2=C(C(=O)CCC2)C(c2[nH]ncc2Cl)N1 (centres undefined) | inactive | inactive |
| c1ccc(-c2nc(NCc3ccc(-c4cccnc4)cc3)c3ccccc3n2)cc1 | inactive | inactive |
| O=[S+]([O-])(c1ccc2c(c1)OCCO2)N1CCN([S+](=O)([O-])c2ccccc2Br)CC1 | inactive | inactive |

| Structure (SMILES) | Potency [1] | Potency [2] |
| --- | --- | --- |
| CC(=O)NC(c1cc(F)c2cccnc2c1O)C(C)C (centres undefined) | inactive | inactive |
| Brc1ccc(-c2csc(N3CCNCC3)n2)cc1 | inactive | inactive |
| COc1cc2ncnc(Nc3cccc(O)c3)c2cc1OC | inactive | inactive |
| COc1cccc(CNc2ccc(S(=O)(=O)Nc3cccnc3)cc2)c1O | inactive | inactive |
| CC1=C(C(=O)Nc2ccccc2Cl)C(c2ccccc2Br)N=C(Nc2nc3ccccc3o2)N1 (centres undefined) | inactive | inactive |
| CC(C)(C)OC(=O)N[C@@H](Cc1ccc(O[S+](=O)([O-])c2cccc3cnccc23)cc1)C(=O)Nc1ccc(-c2ccccc2)cc1 | inactive | inactive |
| Cc1ccc(S(=O)(=O)Nc2ccc(C(=O)Nc3ncc(-c4ccccc4)s3)cc2)cc1 | inactive | inactive |
| N#Cc1c(-c2cccc(C(F)(F)F)c2)no[n+]1[O-] | inactive | inactive |
| Cc1cc2c(s1)c1cnn(Cc3cc(F)cc(F)c3)c(=O)c1n2C | inactive | inactive |
| O=C(Nc1cccnc1)c1cccs1 | inactive | inactive |
| Fc1cccc(CNc2ncnc3ccc(-c4cccc(Cl)c4)cc23)c1 | inactive | inactive |
| Cc1cc(NC(=O)c2ccc(C)c(Nc3nccc(-c4cccnc4)n3)c2)cc(-n2cnc(C)c2)c1 | inactive | inactive |
| CCN(CC)CCCC(C)n1c(-c2ccccc2)nc2c(N3CCOCC3)nc(C)nc21 (centres undefined) | inactive | inactive |
| CC(=O)Nc1sc2c(c1-c1ccc(C(N)=O)cc1)CCNC2 | inactive | inactive |
| C/C=C/C=C/C=C/C(=O)O[C@@H]1C=C(CO)[C@](O)(CO)[C@@]2(C)CCCC(C)(C)[C@H]12 | inactive | inactive |
| CCCn1c(-c2ccc(F)cc2)nc2c(NCCCN(CCO)CCO)nc(C)nc21 | inactive | inactive |
| O=C(OCC#CCSc1nnc(-c2ccc3ccccc3c2)o1)c1cccs1 | inactive | inactive |
| C/C(=C\c1ccsc1)C1Nc2cccc3cccc(c23)N1 | inactive | inactive |
| CCOc1ccc(C(=O)Nc2ccc(-c3nc4ccccc4s3)cc2)cc1[N+](=O)[O-] | inactive | inactive |
| Cc1ccc(S(=O)(=O)Nc2cnccc2C(=O)Nc2nc(-c3ccc(Cl)cc3)cs2)cc1 | inactive | inactive |
| O=C(Nc1ccc(-n2cncn2)c(C(F)(F)F)c1)Nc1nnc(-c2ccncc2)s1 | inactive | inactive |
| CC1=C(C(=O)N(C)C)C(c2ccccc2Br)N=C(Nc2nc3ccccc3o2)N1 (centres undefined) | inactive | inactive |

| Structure (SMILES) | Potency [1] | Potency [2] |
| --- | --- | --- |
| Cn1nnnc1Sc1ncnc2scc(-c3ccccc3C#N)c12 | inactive | inactive |
| Cc1noc(C)c1-c1ccc2ncnc(NCc3ccc(F)c(F)c3)c2c1 | inactive | inactive |
| O=c1c2ccccc2nc2sc(Nc3ccc(F)cc3)nn12 | inactive | inactive |
| Cc1ccc(-c2nc3ccccc3[nH]2)cc1NC(=O)c1ccc(-c2cccc(Cl)c2)o1 | inactive | inactive |
| CCOc1ccc(CCNC(=O)C2COc3ccccc3O2)cc1OCC (centres undefined) | inactive | inactive |
| CN(C(=O)c1cn2c(-c3ccc(C(F)(F)F)cc3)cnc2cn1)c1ccc(C#N)cc1 | inactive | inactive |
| COc1ccccc1C1=Nn2c(nnc2-c2ccccc2O)SC1 | inactive | inactive |
| COc1ccc(NS(=O)(=O)c2ccccc2)cc1NS(=O)(=O)c1ccccc1 | inactive | inactive |
| Cc1ccc(S(=O)(=O)Nc2ccc(OC(F)(F)F)cc2C(=O)Nc2nc(-c3ccccc3)cs2)cc1 | inactive | inactive |
| O=c1c2ccccc2nc2sc(NCc3ccc(Oc4ccccc4)cc3)nn12 | inactive | inactive |
| O=C(O)c1ccc2c(c1)C(=O)N([C@H](Cc1ccc(O)cc1)C(=O)O)C2=O | inactive | inactive |
| CC(C)[C@@H](C)/C=C/[C@@H](C)[C@H]1CC[C@H]2C3=CC=C4C[C@@H](O)CC[C@]4(C)C3=CC[C@]12C | inactive | inactive |
| COc1cc(O)c(C(CC(=O)N2CCCC(C)C2)c2ccc3c(c2)OCO3)c(OC)c1 (centres undefined) | inactive | inactive |
| O=C(N[C@H]1CCN(C(=O)c2cc(C(F)(F)F)cc(C(F)(F)F)c2)[C@H](Cc2ccc(Cl)cc2)C1)c1ccnc2ccccc12 | inactive | inactive |
| Oc1ccc(/C=C/c2ccccc2F)c2cccnc12 | inactive | inactive |
| C=Cc1ccc(C(=O)N2CCCC(CCC(=O)N3CCN(c4ccccn4)CC3)C2)cc1 (centres undefined) | inactive | inactive |
| O=C(Nc1nnc(-c2ccncc2)s1)NC12CC3CC(CC(C3)C1)C2 | inactive | inactive |
| CCOC(=O)c1nn(-c2ccccc2)c(=O)c2c(N)scc12 | inactive | inactive |
| Cc1noc(-c2sc3c(c2-c2nc4ccccc4s2)CCNC3)n1 | inactive | inactive |
| Cc1ccc(NS(=O)(=O)c2cc3c(cc2-c2cn[nH]c2)NC(=O)CO3)cc1C | inactive | inactive |
| Cc1ccc(OCCn2c(CCNC(=O)NC3CCCCC3)nc3ccccc32)cc1 | inactive | inactive |
| COc1cccc(NCc2ccc(O)c3ncccc23)n1 | inactive | inactive |

| Structure (SMILES) | Potency [1] | Potency [2] |
| --- | --- | --- |
| CC(C)(C)CNc1ncnc2ccc(-c3ccc(CO)o3)cc12 | inactive | inactive |
| Cc1cc(C)cc(Cn2ncc3c4sc(C)cc4n(C)c3c2=O)c1 | inactive | inactive |
| Brc1cnc2nc(SCc3ccccc3)[nH]c2c1 | inactive | inactive |
| CC1(C)CC(=O)C2=C(C1)NC(Nc1nc3ccccc3o1)=NC21CCCCC1 | inactive | inactive |
| Cc1cc(NS(=O)(=O)c2ccc(NC(=O)Cc3ccc(C)c(F)c3)cc2)no1 | inactive | inactive |
| S=C(NCCCNc1ccc(Br)cn1)NCCCc1cnc[nH]1 | inactive | inactive |
| COc1ccccc1-c1csc2ncnc(Sc3nnnn3C)c12 | inactive | inactive |
| O=C(OCC#CCSc1nnc(-c2cccc3ccccc23)o1)c1ccccc1 | inactive | inactive |
| Cc1ccc(-c2nccc(=O)n2C(C)C(=O)NCCc2ccccc2)cc1 (centres undefined) | inactive | inactive |
| CC(C)(C)OC(=O)NCCCNc1ncnc2ccc(-c3ccc4c(c3)OCO4)cc12 | inactive | inactive |
| COc1ccc(C2Nc3ccccc3C(=O)N2Cc2cccnc2)cc1COc1c(C)cc(NC(C)=O)cc1C (centres undefined) | inactive | inactive |
| O=C1CCCC2=C1C(c1cnccc1C(F)(F)F)N=C(Nc1nc3ccccc3o1)N2 (centres undefined) | inactive | inactive |
| O=C(c1ccccc1O)N(Cc1cccs1)Cc1cccs1 | inactive | inactive |
| C=C(C(=O)OC)[C@@H]1CC=C2C=CC(=O)[C@H](C)[C@@]2(C)C1 | inactive | inactive |
| O=C(Nc1ccc(-n2cncn2)c(F)c1)Nc1nnc(-c2ccncc2)s1 | inactive | inactive |
| O=C(O)c1ccc(CSc2nnc(-c3cccc(S(=O)(=O)NC4CCCC4)c3)n2-c2ccc(F)cc2)cc1 | inactive | inactive |
| Cc1nc(N2CCOCC2)c2nc(-c3ccccc3)n(CCCN(C)C)c2n1 | inactive | inactive |
| CC(Nc1nc(-c2ccccc2C(F)(F)F)nc2ccccc12)c1ccc(-c2cccc(C(F)(F)F)c2)cc1 (centres undefined) | inactive | inactive |
| Cc1cc(C)nc(NC(=S)N2CCN(c3ncccc3C#N)CC2)c1 | inactive | inactive |
| O=S(=O)(Nc1ccc2ccccc2c1)c1ccc(NCc2cccc(Cl)c2O)cc1 | inactive | inactive |
| O=C1c2ccccc2C(=O)N1c1cnc2ccccc2c1 | inactive | inactive |
